Among the data in PubChem BioAssay AID493169 (National Center for Advancing Translational Sciences (NCATS), 2011) are Potency values, retold here.

The structures appear in SMILES notation. Results filed as inconclusive are left out. Entries that show only a call come without a potency. Calls of active or inactive are those of the source. Calls follow the shape of the dose curve; as a rule, active = well fitted inhibition curve with a large enough effect; inconclusive = small, poorly fitted or top-dose-only effect; inactive = flat fitted curve, though single readings scatter.
Potency is read from the fitted curve at half-maximal effect.

A short description of this experiment: CHOP2 Reporter Counterscreen Assay for Inhibitors of Ubiquitin-specific Protease USP2a.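 Also: activated enterokinase alone at 50 pM in a cell-free format rather than USP2a or CHOP2; nearly all actives have a fitted effect of over 55% in size.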 Particulars: purified enterokinase, fluorogenic substrate, 485/531 nm; series mostly up to 38.3 µM. In short, it runs like this: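 Cell-free counterscreen with pre-activated enterokinase alone (50 pM final) in 20mM Tris-HCl pH 8.0, 2mM CaCl2, 2mM beta-mercaptoethanol, 0.05% CHAPS; compound preincubation 30 min RT, reporter substrate 25nM final, fluorescence read after 10 min (Ex 485/Em 531).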
A general note: The purpose of a counterscreen is to sort out artefacts and off-target activity.
Take `CC(C)CC(c1nnnn1CC1CCCO1)N1CCN(c2nc3ccccc3s2)CC1` (stereo not given): the Potency result was “inactive”.
The result for `Cc1cc(C(=O)Nc2ccccc2N2CCOCC2)c2ccccc2n1` reads “inactive”.
On to `CCCCC(CC)CN=C(N)NC(N)=NCCCCCCN=C(N)NC(N)=NCC(CC)CCCC` (stereo not given), for which the Potency was 5.62 µM (active).
As to `COc1ccc(/C=C2/SC(=S)N(c3ccc(S(=O)(=O)Nc4nccs4)cc3)C2=O)cc1`, the Potency was 11.2 µM (active).
Consider `CCOc1ccc(S(=O)(=O)N(CC(=O)O)c2ccccc2)cc1`, for which the Potency entry is “inactive”.
The same measure for `CCN1C(=O)CSc2ccc(C(=O)NC3CCCCC3)cc21`: “inactive”; for `O=C(COC(=O)c1ccc(F)c(S(=O)(=O)N2CCOCC2)c1)c1ccccc1`: “inactive”; for `CCc1sc(/C=C(/C#N)C(N)=S)cc1[N+](=O)[O-]`: “inactive”.
The same measure for `COc1ccc(OC)c(Nc2ccc(Nc3cc(OC)ccc3OC)nn2)c1`: “inactive”.
With `COc1cc(OC)cc(-c2c(C#Cc3ccsc3)c3cc(-c4ccc(OC)c(OC)c4)ccc3n2C)c1`, the Potency entry was “inactive”.
The result for `CC(=O)C1=C(O)C(=O)N(c2nnn(C)n2)C1c1cccs1` (stereo not given) reads “inactive”; that for `CCCOc1ccc(/C=C2\SC(=S)N(CC3CCCO3)C2=O)cc1` (stereo not given), “inactive”.
The same measure for `CN(C)c1cccc(C(=O)NNC(=O)C23CC4CC(CC(C4)C2)C3)c1`: “inactive”; for `CCCn1nnc(NC(=O)c2cccc(OCC(C)C)c2)n1`: “inactive”; for `COc1ccc(CN(Cc2cc3cc(C)ccc3[nH]c2=O)C(=O)N(C)C)cc1`: “inactive”.
The same measure for `CCN(CC)CCNc1nc(-c2ccccc2)c2c(c1C#N)CC(C)(C)OC2`: “inactive”.
With `CCOC(=O)COc1c(OC)cc(Cl)cc1C1Nc2ccccc2C(=O)N1c1ccccc1` (stereo not given), the Potency entry is “inactive”.
The same measure for `CCOc1ccc2[nH]c(=O)c(CN(Cc3nnnn3Cc3ccco3)C3CCCCC3)cc2c1`: “inactive”.
The same measure for `COC(=O)N/N=C\c1cc(Br)ccc1OCc1ccccc1`: “inactive”.
Consider `COc1ccc(CNS(=O)(=O)c2ccc(S(=O)(=O)N3CCCCC3)cc2)cc1`, for which the Potency entry was “inactive”.
Take `C#CCOCCOCCOCCNc1nc(N2CCN(C(=O)CCCCCCCCCCNC(=O)[C@H](CO)n3cc(CCCSC)nn3)CC2)nc(N2CCN(C(=O)CCCCCCCCCCNC(=O)[C@H](CCCN=C(N)N)n3cc(C[C@@H](C)CC)nn3)CC2)n1`: the Potency was 3.98 µM (active).
The same measure for `CCOc1ccc(NC(=O)N(CCCN2CCOCC2)Cc2cccnc2)cc1`: “inactive”; for `COc1ccc(/C=C2\SC(=S)N(NS(=O)(=O)c3ccc(C)cc3)C2=O)c(OC)c1`: “inactive”; for `CCCCC1NC(C(=O)O)CS1` (stereo not given): “inactive”.
The result for `CC(=O)COc1ccc2c(-c3ccccc3)cc(=O)oc2c1` reads “inactive”; that for `COc1ccc(NC(=O)C2CC(=O)OC2c2ccccc2)cc1` (stereo not given), “inactive”; that for `O=C(CCCN1C(=O)c2ccccc2C1=O)NC1=NCCS1`, “inactive”.
The same measure for `O=S(=O)(Nc1cccc(-c2cn3c(n2)SCC3)c1)c1ccc(F)cc1F`: “inactive”; for `CNc1nc(OCCNC(=O)Nc2ccccc2)nc(N2CCOCC2)n1`: “inactive”.
`Cc1ccc(NC(=O)c2cc3c(=O)oc4ccccc4c3s2)nc1`: the Potency entry was “inactive”.
The result for `CC(C)(C)C1C=C(Sc2ccccc2)C(=O)O1` (stereo not given) reads “inactive”.
As for `COc1cc2c(C(=O)N3CCN(c4cccc(Cl)c4)CC3)cn(CC(C)C)c(=O)c2cc1OC`, the Potency entry was “inactive”.
The same measure for `Cn1c(C(=O)N2CCN(Cc3ccc4c(c3)OCO4)CC2)cc2sccc21`: “inactive”.
The result for `CC(C)(C)[C@H]1COC(=O)[C@@H](Cc2ccc(F)cc2)C/C=C\C[C@@H](CC(=O)N[C@H](CO)Cc2ccccc2)C(=O)N1` reads “inactive”; that for `Cc1ccc(C(=O)c2coc3c2C(=O)C(=O)c2ccccc2-3)cc1`, “inactive”.
In the case of `O=C1CCCC2=C1C(c1ccco1)Nc1ccc3ccccc3c12` (stereo not given), the Potency was 7.94 µM (active).
The result for `O=C(c1ccccc1N(Cc1ccccc1)S(=O)(=O)c1ccccc1)N1CCOCC1` reads “inactive”; that for `CCC(C(=O)NCc1ccccc1OC)n1nc(C)n2c(cc3occc32)c1=O` (stereo not given), “inactive”.
The result for `O=C1c2ccccc2CCC12N=NCC2c1ccc(Br)cc1` (stereo not given) reads “inactive”.
The same measure for `CCOC(=O)Nc1ccc(S(=O)(=O)Nc2cc(C)nc(C)n2)cc1`: “inactive”.
